Data published in PubChem BioAssay (NCATS).
Records with an inconclusive call do not appear. The source made the active and inactive calls. Calls follow the shape of the dose curve; as a rule, active = well fitted curve in the direction sought with a large enough effect; inconclusive = small, poorly fitted or top-dose-only effect, or another doubt; inactive = no such curve, though single readings can be large; an effect the other way counts as inactive or inconclusive.

Legend:
[1] = test system: MCC-13; test: qHTS assay to identify novel small-molecules to repurpose for Merkel cell carcinoma treatment (AID 1296009); settings: MCC and control cell lines, CellTiter-Glo viability, 72 h; series mostly up to 46 µM; also: nearly all actives have a fitted effect of over 60% in size
Procedure, shortened: (§1)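 Cell viability, measured as CellTiter-Glo luminescence, was normalized between DMSO and no-cell wells. The cells had been exposed to 8- or 11-point compound dilutions for 72 hr at 37 degree celsius.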

[2] = test system: MKL-1; test: as above; settings: MCC and control cell lines, CellTiter-Glo viability, 72 h; series mostly up to 46 µM
Procedure, shortened: as §1

[3] = test system: UISO; test: as above; settings: MCC and control cell lines, CellTiter-Glo viability, 72 h; series mostly up to 46 µM
Procedure, shortened: as §1

[4] = test system: WaGa; test: as above; settings: MCC and control cell lines, CellTiter-Glo viability, 72 h; series mostly up to 46 µM
Procedure, shortened: as §1

[5] = test system: CASKI; test: Primary qHTS to identify gynecologic anti-cancer compounds using libraries of approved drugs and bioactive compounds (AID 1345084); settings: Gynecologic cancer cell panel viability, ATPlite luminescence, 48 h; series mostly up to 57.5 µM; also: nearly all actives have a fitted effect of over 55% in size
Procedure, shortened: (§2)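 ATP-based viability (ATPlite), 1,000 cells/well, 16 h pre-incubation, 48 h compound at 37 C, 5% CO2, 15 min RT before read.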

[6] = test system: Es-2; test: as above; settings: Gynecologic cancer cell panel viability, ATPlite luminescence, 48 h; series mostly up to 57.5 µM
Procedure, shortened: as §2

[7] = test system: Hek293T; test: as above; settings: Gynecologic cancer cell panel viability, ATPlite luminescence, 48 h, control line for the selectivity index; series mostly up to 57.5 µM
Procedure, shortened: as §2

[8] = test system: JEG-3; test: as above; settings: Gynecologic cancer cell panel viability, ATPlite luminescence, 48 h; series mostly up to 57.5 µM
Procedure, shortened: as §2

[9] = test system: Tov-21-G; test: as above; settings: Gynecologic cancer cell panel viability, ATPlite luminescence, 48 h; series mostly up to 57.5 µM
Procedure, shortened: as §2

[10] = test system: Tov112D; test: as above; settings: Gynecologic cancer cell panel viability, ATPlite luminescence, 48 h; series mostly up to 57.5 µM
Procedure, shortened: as §2

[11] = test system: MKL-2; test: qHTS assay to identify novel small-molecules to repurpose for Merkel cell carcinoma treatment (AID 1296009); settings: MCC and control cell lines, CellTiter-Glo viability, 72 h; series mostly up to 46 µM; also: nearly all actives have a fitted effect of over 60% in size
Procedure, shortened: as §1

[12] = test system: C33A; test: Primary qHTS to identify gynecologic anti-cancer compounds using libraries of approved drugs and bioactive compounds (AID 1345084); settings: Gynecologic cancer cell panel viability, ATPlite luminescence, 48 h; series mostly up to 57.5 µM; also: nearly all actives have a fitted effect of over 55% in size
Procedure, shortened: as §2

[13] = test system: HeLa; test: as above; settings: Gynecologic cancer cell panel viability, ATPlite luminescence, 48 h; series mostly up to 57.5 µM
Procedure, shortened: as §2

[14] = test system: PA-1; test: as above; settings: Gynecologic cancer cell panel viability, ATPlite luminescence, 48 h; series mostly up to 57.5 µM
Procedure, shortened: as §2

[15] = test system: SKOV3; test: as above; settings: Gynecologic cancer cell panel viability, ATPlite luminescence, 48 h; series mostly up to 57.5 µM
Procedure, shortened: as §2

[16] = Drug repurposing screens with cells derived from glioblastoma tumor samples (AID 1345199); settings: GBM patient neurospheres viability, ATP luminescence, 48 h; also: nearly all actives have a fitted effect of over 40% in size
Procedure, shortened: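 Primary testing used CD133+ neurospheres from four GBM patients, seven concentrations, 48 h exposure and ATP-based viability; confirmation added three slower-growing patient lines.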

[17] = test system: CAOV3; test: Primary qHTS to identify gynecologic anti-cancer compounds using libraries of approved drugs and bioactive compounds (AID 1345084); settings: Gynecologic cancer cell panel viability, ATPlite luminescence, 48 h; series mostly up to 57.5 µM; also: nearly all actives have a fitted effect of over 55% in size
Procedure, shortened: as §2

[18] = test system: OV90; test: as above; settings: Gynecologic cancer cell panel viability, ATPlite luminescence, 48 h; series mostly up to 57.5 µM
Procedure, shortened: as §2

[19] = test system: MCC-26; test: qHTS assay to identify novel small-molecules to repurpose for Merkel cell carcinoma treatment (AID 1296009); settings: MCC and control cell lines, CellTiter-Glo viability, 72 h; series mostly up to 46 µM; also: nearly all actives have a fitted effect of over 60% in size
Procedure, shortened: as §1

[20] = at 20 µM (top of the series), tumour line C
[21] = at 21.2 µM (top of the series), tumour line B
[22] = at 21.2 µM (top of the series), tumour line D
[23] = at 45.9 µM (top of the series), tumour line B
[24] = at 45.9 µM (top of the series), tumour line D
[25] = at 46.1 µM (top of the series), tumour line C
% is scaled to controls: 0 for no effect and ±100 for the full control effect; potency is read from the fitted curve at half-maximal effect.

Cc1cccc(C)c1NC(=O)CN1CCN(CCCC(c2ccc(F)cc2)c2ccc(F)cc2)CC1
inactive: Potency [1] | Potency [2] | Potency [3] | Potency [4] | Potency [5] | Potency [6] | Potency [7] | Potency [8] | Potency [9] | Potency [10]

C[C@@H](CN(C)C)CN1c2ccccc2Sc2ccccc21
active: Potency [11] 23.7 µM | Potency [15] 17.8 µM | Potency ([16]; tumour line A) 8.91 µM
inactive: Potency [1] | Potency [3] | Potency [4] | Potency [12] | Potency [5] | Potency [6] | Potency [13] | Potency [7] | Potency [8] | Potency [14] | Potency [9] | Potency [10] | activity, negative = cell killing [16, 20] 31.6% | activity, negative = cell killing [16, 21] -28.5%

CC1=C(C(=O)O)N2C(=O)[C@@H](NC(=O)[C@H](N)c3ccc(O)cc3)[C@H]2SC1
inactive: Potency [1] | Potency [2] | Potency [11] | Potency [3] | Potency [4] | Potency [12] | Potency [17] | Potency [5] | Potency [6] | Potency [13] | Potency [7] | Potency [8] | Potency [18] | Potency [14] | Potency [15] | Potency [9] | Potency [10] | activity, negative = cell killing [16, 20] -0.623% | activity, negative = cell killing [16, 21] -10.2% | activity, negative = cell killing [16, 22] -21.8%

Cc1cc(=O)n(-c2ccccc2)n1C
inactive: Potency [1] | Potency [2] | Potency [11] | Potency [3] | Potency [4] | Potency [12] | Potency [17] | Potency [5] | Potency [6] | Potency [13] | Potency [7] | Potency [8] | Potency [18] | Potency [14] | Potency [15] | Potency [9] | Potency [10] | activity, negative = cell killing [16, 23] -5.78% | activity, negative = cell killing [16, 24] 0.358% | activity, negative = cell killing ([16]; at 46 µM (top of the series), tumour line A) -19.4% | activity, negative = cell killing [16, 25] -23.6%

CCCCOc1ccc(OCCCN2CCOCC2)cc1
active: Potency ([16]; tumour line A) 4.47 µM
inactive: Potency [1] | Potency [2] | Potency [11] | Potency [3] | Potency [4] | Potency [12] | Potency [17] | Potency [5] | Potency [6] | Potency [13] | Potency [7] | Potency [8] | Potency [18] | Potency [14] | Potency [15] | Potency [9] | Potency [10] | activity, negative = cell killing [16, 20] -6.83%

Oc1ccc(Cl)cc1Sc1cc(Cl)ccc1O
active: Potency [2] 21.1 µM | Potency [3] 18.8 µM | Potency [4] 21.1 µM
inactive: Potency [19] | Potency [5] | Potency [18] | Potency [15]

Oc1c(I)cc(Cl)c2cccnc12
inactive: Potency [17] | Potency [5] | Potency [13] | Potency [8] | activity, negative = cell killing [16, 25] -11.9%
active: Potency [11] 7.5 µM | Potency [3] 16.8 µM | Potency [4] 23.7 µM | Potency ([16]; tumour line A) 17.8 µM | Potency ([16]; tumour line B) 17.8 µM

CN(C(=O)CN(CCO)CC(=O)N(C)C(C)(C)Cc1ccccc1)C(C)(C)Cc1ccccc1
inactive: Potency [12] | Potency [5] | Potency [6] | Potency [13] | Potency [7] | Potency [8] | Potency [18] | Potency [14] | Potency [15] | Potency [9] | Potency [10] | activity, negative = cell killing [16, 20] 7.73% | activity, negative = cell killing [16, 21] -8.65% | activity, negative = cell killing [16, 22] -0.577%
active: Potency [11] 16.8 µM | Potency ([16]; tumour line A) 10 µM

O=C(CCCN1CCC(O)(c2ccc(Br)cc2)CC1)c1ccc(F)cc1
inactive: Potency [19] | Potency [2] | Potency [11] | Potency [12] | Potency [5] | Potency [6] | Potency [13] | Potency [7] | Potency [8] | Potency [15] | Potency [9] | Potency [10] | activity, negative = cell killing [16, 20] 5.41%
active: Potency ([16]; tumour line A) 3.55 µM | Potency ([16]; tumour line D) 8.91 µM

CC(=O)N(O)CCCCCNC(=O)CCC(=O)N(O)CCCCCNC(=O)CCC(=O)N(O)CCCCCN
active: Potency [2] 3.35 µM | Potency [4] 10.6 µM | Potency [18] 6.31 µM
inactive: Potency [5] | Potency [13] | Potency [15] | Potency [9] | activity, negative = cell killing [16, 20] 5.11% | activity, negative = cell killing [16, 21] -16.9% | activity, negative = cell killing [16, 22] -9.85% | activity, negative = cell killing ([16]; at 21.3 µM (top of the series), tumour line A) -22.8%

CN1C(CCl)Nc2cc(Cl)c(S(N)(=O)=O)cc2S1(=O)=O (stereo not drawn)
inactive: Potency [12] | Potency [17] | Potency [5] | Potency [6] | Potency [13] | Potency [7] | Potency [8] | Potency [18] | Potency [14] | Potency [15] | Potency [9] | Potency [10] | activity, negative = cell killing [16, 23] -5.52% | activity, negative = cell killing [16, 24] -2.64% | activity, negative = cell killing [16, 25] -28.6%

C=C(CC)C(=O)c1ccc(OCC(=O)O)c(Cl)c1Cl
active: Potency [2] 8.41 µM | Potency [11] 15 µM | Potency [4] 13.3 µM
inactive: Potency [12] | Potency [5] | Potency [6] | Potency [13] | Potency [8] | Potency [18] | Potency [14] | Potency [15] | activity, negative = cell killing [16, 25] 1.71%
